IP6K1 inh: inhibitors of human IP6K1 | hit rate 0.81% among 140,000 | AID 1645851 | Q92551 | activity change, % (series mostly up to about 58 µM) | IP6K1 kinase, ADP-Glo luminescence, 2 h; hits give low values; in the data active means activity change below about -25%
Target sequence (Q92551 whole entry, looked up): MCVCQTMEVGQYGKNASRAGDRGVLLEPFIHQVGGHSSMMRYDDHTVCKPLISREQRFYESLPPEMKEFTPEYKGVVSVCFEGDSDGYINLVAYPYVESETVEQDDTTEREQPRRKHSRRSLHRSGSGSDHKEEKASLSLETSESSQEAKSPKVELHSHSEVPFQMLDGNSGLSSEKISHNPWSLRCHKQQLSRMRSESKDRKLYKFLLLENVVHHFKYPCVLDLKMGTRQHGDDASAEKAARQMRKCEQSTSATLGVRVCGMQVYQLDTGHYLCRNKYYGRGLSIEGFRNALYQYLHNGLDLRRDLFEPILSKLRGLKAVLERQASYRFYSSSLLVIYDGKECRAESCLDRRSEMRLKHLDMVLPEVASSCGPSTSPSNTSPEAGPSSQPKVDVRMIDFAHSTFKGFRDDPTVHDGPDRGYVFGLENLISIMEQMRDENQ
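ADP-Glo luminescence measures ADP made by human IP6K1 during a 2 h RT reaction with ATP/IP6 (mix at 1.3 mM/130 uM); top library doses 57.5 and 19.1 uM final.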
KDM5B inhibitor: KDM5B demethylase inhibition | Q9UGL1 | AID 1347165 | Potency, µM (titrated, usually from 57.7 µM), actives largely listed as inhibitors | hit rate 2.6% among 220,000 | KDM5B demethylase, FDH-coupled NADH fluorescence (FDH is formaldehyde dehydrogenase); further: nearly all actives have a fitted effect of over 70% in size
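qHTS format, multiple compound concentrations. Buffer 50 mM HEPES pH 7.5/0.01% Tween-20; 200 nM KDM5BΔAP final; 10 min compound preincubation; substrate-mix levels 12.5 µM peptide, 25 µM α-KG, 0.25 mM NAD⁺; 30 min RT; ΔRFU.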
Each line names hits and unclear results; the compound was inactive in the other large screens. In the library only some 2.8% were active in any assay of this set; here they are far more common.

CNC(=O)c1cc(C2CC2)nc2c1c(C1CCCN1C(=O)c1ccc(Cl)cc1)nn2C (centres undefined)	none (no result: KDM5B inhibitor)
COc1ccc(C2(C(=O)N[C@@H]3CN(c4ncccn4)C[C@H]3CN(C)C)CC2)cc1	KDM5B inhibitor 28µM
O=C(c1ccc2nccn2c1)N1CCCCC1	none
COc1ccc(CNC(=O)CN(c2ccc(OC)cc2)S(=O)(=O)c2c(C)[nH]c(=O)[nH]c2=O)cc1	none
CCN1CCN(CCOc2ccc3c(=O)c(-c4ccc(OC)cc4)coc3c2C)CC1	none (no result: IP6K1 inh)
Cn1cc([C@@H](NC(=O)c2cc(=O)n(-c3ccccc3)[nH]2)C2CC(O)C2)cn1 (some centres undefined)	none
O=C(NC1CCCCC1)N1Cc2[nH]cnc2C[C@H]1c1nc(-c2cccc([N+](=O)[O-])c2)no1	KDM5B inhibitor 4µM
CCC(=O)N1CCc2c(sc3ncnc(N)c23)C1	KDM5B inhibitor 28.2µM
Cc1ccccc1NC(=O)N1CCC(N2CCCC(C(=O)N3CCCC3)C2)CC1 (centres undefined)	KDM5B inhibitor 22µM
COc1ccc(C(=O)N[C@@H]2CN(Cc3cccnc3)C[C@H]2CN(C)C)c(OC)c1	KDM5B inhibitor inconclusive
CNC(=O)c1cn2cc(-c3ccccc3)sc2n1	none (no result: KDM5B inhibitor)
COc1cc(-c2ccnc3nc(Cc4cc(F)cc(F)c4)nn23)cc(OC)c1OC	KDM5B inhibitor 16µM
CCOC(=O)[C@@H]1CN(C(=O)NC2CCCC2)[C@H]2c3ccccc3O[C@@H]12	none (no result: KDM5B inhibitor)
CC1(C(=O)NC2CC3CC2C2CCCC32)CC1(Cl)Cl (centres undefined)	none (no result: IP6K1 inh)
O=C(CCC(F)(F)F)N1CCc2nc(-c3ccc(Cl)cc3)[nH]c2C1	KDM5B inhibitor inconclusive
O=C(Nc1cccc(-n2cccn2)c1)C1CCCN(Cc2cccc(F)c2F)C1 (centres undefined)	none
c1ccc2oc(Oc3ccc(C4SCCS4)cc3)nc2c1	none (no result: IP6K1 inh)
Cc1ccc(Cl)cc1NC(=O)c1ccc2ccccc2n1	none (no result: IP6K1 inh)
CC1(C)CNC(=O)c2nc(CCN3CCCc4ccccc43)[nH]c2C1	KDM5B inhibitor 15.8µM
Cc1ccc(C)c(N2CCN(S(=O)(=O)c3cnc(N)nc3)CC2)c1	none
O=C(Nc1ccccc1)N1Cc2[nH]cnc2C[C@H]1c1nc(-c2ccc3ccccc3c2)no1	none
COc1ccc2c(c1)cc(C(=O)N1Cc3[nH]cnc3CC1C(=O)O)n2C (centres undefined)	KDM5B inhibitor 18µM
CCCN(CCC)Cc1ccc(C(=O)NCc2c(C)noc2C)cc1	KDM5B inhibitor 28.2µM
CCOc1ccccc1NC(=O)N(C)Cc1nc(-c2ccccc2C)oc1C	none (no result: IP6K1 inh)
COc1ccc(-c2ccc3c(c2)C(=O)N2CC[C@H](NC(=O)c4cccs4)[C@H]2C(=O)N3)c(OC)c1	KDM5B inhibitor 28.2µM
CN(CC(=O)N1CCc2nc3cc(-c4ccccc4)[nH]n3c(=O)c2C1)S(=O)(=O)c1cnc[nH]1	KDM5B inhibitor 28µM
Cc1ccc(-c2ccc3nnc(CNC(=O)c4ccn[nH]4)n3n2)cc1C	KDM5B inhibitor inconclusive
Cc1ccc(-c2ccc3nnc(CNC(=O)c4ccc(Cl)s4)n3n2)cc1	KDM5B inhibitor inconclusive
COc1ccc(Br)cc1S(=O)(=O)NCC(C)CN1CCCC1 (centres undefined)	none (no result: IP6K1 inh)
O=C(CC1CCCC1)N1C[C@@H](CO)[C@@H]2Oc3c(F)cccc3[C@@H]21	none (no result: KDM5B inhibitor)
COc1ccc(CN2CCOc3nc(-c4ccc(F)cc4F)ncc3C2=O)cc1	none
O=C1CCN(C[C@@H](O)COCc2ccccc2)c2ccc(F)cc2CN1CC1CC1	none (no result: KDM5B inhibitor)
Cn1c(CNC(=O)C2(C)CCCCC(=O)N2)nc2ccccc21 (centres undefined)	none
O=C(NCc1ccccc1Cl)C1CCN(c2nccc(Nc3ccccc3F)n2)CC1	none (no result: KDM5B inhibitor)
CCc1ncc2c(N3CC4CCC(C3)N4CC(F)(F)F)nc3ccccc3n12	KDM5B inhibitor 70.8µM
COCCN(C)C(=O)c1ccc2c(c1)C1(CCN(CC3CC3)C1)CN2Cc1ccccc1 (centres undefined)	KDM5B inhibitor inconclusive
Cc1ccc(S(=O)(=O)N2CCCN(C(=O)c3cnn(Cc4ccccc4Cl)c3)CC2)cc1	none (no result: IP6K1 inh)
O=c1ccc(N2CCC(NS(=O)(=O)c3ccc(F)c(F)c3)CC2)nn1CC1CC1	KDM5B inhibitor inconclusive
O=C(NCc1nnc2ccc(-c3ccccc3)nn12)c1cc(F)ccc1Cl	KDM5B inhibitor 17.8µM
CN(CC(=O)N1CCc2nc3cc(-c4ccccc4)[nH]n3c(=O)c2C1)S(=O)(=O)c1cccs1	KDM5B inhibitor inconclusive
COc1ccc(-c2ccc3c(c2)C(=O)N2CC[C@H](NC(=O)c4cccs4)[C@H]2C(=O)N3)cc1	KDM5B inhibitor inconclusive
CC(C)Cc1nc2nccc(-c3ccccn3)n2n1	KDM5B inhibitor inconclusive
CCC(=O)N1CCc2c(sc3ncnc(NCc4ccccn4)c23)C1	KDM5B inhibitor 28.2µM
COc1ccc(F)cc1C(=O)NCc1cc2n(n1)CCN(C(=O)N(C)C)C2	none
O=C(NCc1ccccc1F)c1cn2cc(-c3cccc(C(F)(F)F)c3)sc2n1	none (no result: KDM5B inhibitor)
CNC(=O)c1ccc2c(c1)OCCN(c1ccccc1)C2	none
COC(=O)CNC(=O)C1CCCN(C(=O)c2cc3ccccc3[nH]2)C1 (centres undefined)	none (no result: IP6K1 inh)
